Counter-ions that a name gives are not always drawn. ± gives the uncertainty stated by the source.
System: Candida albicans SNY425 biofilm
Assay: biofilm OD600 with compound plus antifungal (OD600 (absorbance)); higher = more biofilm remaining
[1] = assay detail: disruption of 24-h mature biofilm (compound + antifungal for a second 24 h)
[2] = assay detail: sustained inhibition (compound + antifungal during 90-min adherence and 24-h growth)

Row | Compound | biofilm OD600 [1] | biofilm OD600 [2]
1 | CC(C)(C)NC(=O)[C@@H]1C[C@@H]2CCCC[C@@H]2CN1C[C@@H](O)[C@H](Cc1ccccc1)NC(=O)[C@H](CC(N)=O)NC(=O)c1ccc2ccccc2n1 [saquinavir] + OC(Cn1cncn1)(Cn1cncn1)c1ccc(F)cc1F [fluconazole] (first compound 12.5 µM) | 0.255 ± 0.0074 | 0.112 ± 0.009
2 | O=C[C@@H]1CCCN1C(=O)[C@@H]1CCCN1C(=O)OCc1ccccc1 [Z-Prolyl-prolinal] + OC(Cn1cncn1)(Cn1cncn1)c1ccc(F)cc1F [fluconazole] (first compound 12.5 µM) | 0.247 ± 0.013 | 0.0978 ± 0.0091
3 | CCN1C(=O)C=CC1=O [N-Ethylmaleimide] + C[C@@H]1[C@H](O)[C@@H](C)/C=C/C=C/C=C/C=C/C=C/C=C/C=C/[C@H](O[C@@H]2O[C@H](C)[C@@H](O)[C@H](N)[C@@H]2O)C[C@@H]2O[C@](O)(C[C@@H](O)C[C@@H](O)[C@H](O)CC[C@@H](O)C[C@@H](O)CC(=O)O[C@H]1C)C[C@H](O)[C@H]2C(=O)O [amphotericin B] (first compound 4 µM) | 0.304 ± 0.0086 | 0.189 ± 0.0049
4 | Cc1ccc(S(=O)(=O)N[C@@H](Cc2ccccc2)C(=O)CCl)cc1 + OC(Cn1cncn1)(Cn1cncn1)c1ccc(F)cc1F [fluconazole] (first compound 4 µM) | 0.241 ± 0.01 | 0.0966 ± 0.012
5 | CCCC[C@@H](C=O)NC(=O)[C@H](CC(C)C)NC(=O)OCc1ccccc1 [Calpeptin] + CC[C@H](C)C[C@H](C)CCCCCCCCC(=O)N[C@H]1C[C@@H](O)[C@@H](NCCN)NC(=O)[C@@H]2[C@@H](O)CCN2C(=O)[C@H]([C@H](O)CCN)NC(=O)[C@H]([C@H](O)[C@@H](O)c2ccc(O)cc2)NC(=O)[C@@H]2C[C@@H](O)CN2C(=O)[C@H]([C@@H](C)O)NC1=O [caspofungin] (first compound 12.5 µM) | 0.263 ± 0.0082 | 0.174 ± 0.0085
6 | CCC(C)[C@H](NS(=O)(=O)c1cccc2ccccc12)C(=O)N[C@H](C=O)Cc1c[nH]c2ccccc12 (some centres not stated) + C[C@@H]1[C@H](O)[C@@H](C)/C=C/C=C/C=C/C=C/C=C/C=C/C=C/[C@H](O[C@@H]2O[C@H](C)[C@@H](O)[C@H](N)[C@@H]2O)C[C@@H]2O[C@](O)(C[C@@H](O)C[C@@H](O)[C@H](O)CC[C@@H](O)C[C@@H](O)CC(=O)O[C@H]1C)C[C@H](O)[C@H]2C(=O)O [amphotericin B] (first compound 12.5 µM) | 0.27 ± 0.0099 | 0.188 ± 0.0088
7 | CCOC(=O)c1ccc(OC(=O)CCCCCNC(=N)N)cc1 [Gabexate mesylate] + C[C@@H]1[C@H](O)[C@@H](C)/C=C/C=C/C=C/C=C/C=C/C=C/C=C/[C@H](O[C@@H]2O[C@H](C)[C@@H](O)[C@H](N)[C@@H]2O)C[C@@H]2O[C@](O)(C[C@@H](O)C[C@@H](O)[C@H](O)CC[C@@H](O)C[C@@H](O)CC(=O)O[C@H]1C)C[C@H](O)[C@H]2C(=O)O [amphotericin B] (first compound 12.5 µM) | 0.281 ± 0.012 | 0.201 ± 0.0075
8 | COC(=O)C[C@H](NC(=O)[C@H](C)NC(=O)[C@@H](NC(=O)OCc1ccccc1)C(C)C)C(=O)CF + CC[C@H](C)C[C@H](C)CCCCCCCCC(=O)N[C@H]1C[C@@H](O)[C@@H](NCCN)NC(=O)[C@@H]2[C@@H](O)CCN2C(=O)[C@H]([C@H](O)CCN)NC(=O)[C@H]([C@H](O)[C@@H](O)c2ccc(O)cc2)NC(=O)[C@@H]2C[C@@H](O)CN2C(=O)[C@H]([C@@H](C)O)NC1=O [caspofungin] (first compound 12.5 µM) | 0.296 ± 0.011 | 0.177 ± 0.0034
9 | CC1CNc2c(cccc2S(=O)(=O)N[C@@H](CCCNC(=N)N)C(=O)N2CC[C@@H](C)C[C@@H]2C(=O)O)C1 (some centres not stated) [Argatroban] + C[C@@H]1[C@H](O)[C@@H](C)/C=C/C=C/C=C/C=C/C=C/C=C/C=C/[C@H](O[C@@H]2O[C@H](C)[C@@H](O)[C@H](N)[C@@H]2O)C[C@@H]2O[C@](O)(C[C@@H](O)C[C@@H](O)[C@H](O)CC[C@@H](O)C[C@@H](O)CC(=O)O[C@H]1C)C[C@H](O)[C@H]2C(=O)O [amphotericin B] (first compound 12.5 µM) | 0.3 ± 0.018 | 0.191 ± 0.0048
10 | CSCCC(C=O)NC(=O)C(CC(C)C)NC(=O)[C@H](CC(C)C)NC(C)=O (some centres not stated) [Calpain Inhibitor II (ALLM)] + C[C@@H]1[C@H](O)[C@@H](C)/C=C/C=C/C=C/C=C/C=C/C=C/C=C/[C@H](O[C@@H]2O[C@H](C)[C@@H](O)[C@H](N)[C@@H]2O)C[C@@H]2O[C@](O)(C[C@@H](O)C[C@@H](O)[C@H](O)CC[C@@H](O)C[C@@H](O)CC(=O)O[C@H]1C)C[C@H](O)[C@H]2C(=O)O [amphotericin B] (first compound 12.5 µM) | 0.247 ± 0.0052 | 0.193 ± 0.0094
11 | CC(NC(=O)C(Cc1ccccc1)NC(=O)OCc1ccccc1)C(=O)CF (configuration not stated) + OC(Cn1cncn1)(Cn1cncn1)c1ccc(F)cc1F [fluconazole] (first compound 12.5 µM) | 0.287 ± 0.011 | 0.119 ± 0.0049
12 | CC(C)(C)NC(=O)[C@@H]1CN(Cc2cccnc2)CCN1C[C@@H](O)C[C@@H](Cc1ccccc1)C(=O)N[C@H]1c2ccccc2C[C@H]1O [indinavir] + OC(Cn1cncn1)(Cn1cncn1)c1ccc(F)cc1F [fluconazole] (first compound 12.5 µM) | 0.273 ± 0.013 | 0.17 ± 0.015
13 | O=C(O)CNC(=O)C(CS)Cc1ccccc1 (racemic) [DL-Thiorphan] + CC[C@H](C)C[C@H](C)CCCCCCCCC(=O)N[C@H]1C[C@@H](O)[C@@H](NCCN)NC(=O)[C@@H]2[C@@H](O)CCN2C(=O)[C@H]([C@H](O)CCN)NC(=O)[C@H]([C@H](O)[C@@H](O)c2ccc(O)cc2)NC(=O)[C@@H]2C[C@@H](O)CN2C(=O)[C@H]([C@@H](C)O)NC1=O [caspofungin] (first compound 12.5 µM) | 0.262 ± 0.013 | 0.163 ± 0.0098
14 | CC[C@H](C)[C@H](N)C(=O)N1CCSC1 [P32/98 hemifumarate salt] + CC[C@H](C)C[C@H](C)CCCCCCCCC(=O)N[C@H]1C[C@@H](O)[C@@H](NCCN)NC(=O)[C@@H]2[C@@H](O)CCN2C(=O)[C@H]([C@H](O)CCN)NC(=O)[C@H]([C@H](O)[C@@H](O)c2ccc(O)cc2)NC(=O)[C@@H]2C[C@@H](O)CN2C(=O)[C@H]([C@@H](C)O)NC1=O [caspofungin] (first compound 12.5 µM) | 0.254 ± 0.0085 | 0.171 ± 0.0047
15 | CC[C@H](C)[C@H](N)C(=O)N1CCSC1 [P32/98 hemifumarate salt] + C[C@@H]1[C@H](O)[C@@H](C)/C=C/C=C/C=C/C=C/C=C/C=C/C=C/[C@H](O[C@@H]2O[C@H](C)[C@@H](O)[C@H](N)[C@@H]2O)C[C@@H]2O[C@](O)(C[C@@H](O)C[C@@H](O)[C@H](O)CC[C@@H](O)C[C@@H](O)CC(=O)O[C@H]1C)C[C@H](O)[C@H]2C(=O)O [amphotericin B] (first compound 12.5 µM) | 0.259 ± 0.014 | 0.181 ± 0.0051
16 | CC1CNc2c(cccc2S(=O)(=O)N[C@@H](CCCNC(=N)N)C(=O)N2CC[C@@H](C)C[C@@H]2C(=O)O)C1 (some centres not stated) [Argatroban] + OC(Cn1cncn1)(Cn1cncn1)c1ccc(F)cc1F [fluconazole] (first compound 12.5 µM) | 0.286 ± 0.011 | 0.113 ± 0.0066
17 | CC(C)C[C@H](NC(=O)N[C@H](C(=O)N[C@@H](CCC(N)=O)C(=O)N[C@@H](C)C=O)[C@@H]1CCNC(=N)N1)C(=O)O [Elastatinal] + C[C@@H]1[C@H](O)[C@@H](C)/C=C/C=C/C=C/C=C/C=C/C=C/C=C/[C@H](O[C@@H]2O[C@H](C)[C@@H](O)[C@H](N)[C@@H]2O)C[C@@H]2O[C@](O)(C[C@@H](O)C[C@@H](O)[C@H](O)CC[C@@H](O)C[C@@H](O)CC(=O)O[C@H]1C)C[C@H](O)[C@H]2C(=O)O [amphotericin B] (first compound 12.5 µM) | 0.273 ± 0.0073 | 0.21 ± 0.0065
18 | N[C@H](C(=O)O)[C@@H]1CC(Cl)=NO1 [Acivicin] + CC[C@H](C)C[C@H](C)CCCCCCCCC(=O)N[C@H]1C[C@@H](O)[C@@H](NCCN)NC(=O)[C@@H]2[C@@H](O)CCN2C(=O)[C@H]([C@H](O)CCN)NC(=O)[C@H]([C@H](O)[C@@H](O)c2ccc(O)cc2)NC(=O)[C@@H]2C[C@@H](O)CN2C(=O)[C@H]([C@@H](C)O)NC1=O [caspofungin] (first compound 4 µM) | 0.296 ± 0.012 | 0.163 ± 0.0049
19 | NC(=O)c1cccc(-c2cccc(OC(=O)NC3CCCCC3)c2)c1 + C[C@@H]1[C@H](O)[C@@H](C)/C=C/C=C/C=C/C=C/C=C/C=C/C=C/[C@H](O[C@@H]2O[C@H](C)[C@@H](O)[C@H](N)[C@@H]2O)C[C@@H]2O[C@](O)(C[C@@H](O)C[C@@H](O)[C@H](O)CC[C@@H](O)C[C@@H](O)CC(=O)O[C@H]1C)C[C@H](O)[C@H]2C(=O)O [amphotericin B] (first compound 12.5 µM) | 0.295 ± 0.0047 | 0.178 ± 0.0061
20 | O=C1Nc2ccc([N+](=O)[O-])cc2C1=O [5-Nitroisatin] + OC(Cn1cncn1)(Cn1cncn1)c1ccc(F)cc1F [fluconazole] (first compound 12.5 µM) | 0.249 ± 0.0083 | 0.107 ± 0.011
21 | O=c1oc(Cl)c(Cl)c2ccccc12 [3,4-Dichloroisocoumarin] + CC[C@H](C)C[C@H](C)CCCCCCCCC(=O)N[C@H]1C[C@@H](O)[C@@H](NCCN)NC(=O)[C@@H]2[C@@H](O)CCN2C(=O)[C@H]([C@H](O)CCN)NC(=O)[C@H]([C@H](O)[C@@H](O)c2ccc(O)cc2)NC(=O)[C@@H]2C[C@@H](O)CN2C(=O)[C@H]([C@@H](C)O)NC1=O [caspofungin] (first compound 12.5 µM) | 0.246 ± 0.014 | 0.21 ± 0.014

Source: the supplement of paper PMC7261846
